According to PubChem BioAssay (NCI):
The panel holds about 83,000 compounds, 20% with a hit somewhere; the sample as a whole holds those more often.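 Cell lines were cultured in 96-well plates, exposed to a single compound concentration, and assessed for percent growth 48 hours later.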 Values without a mark were called inactive. The source made the active and inactive calls. How the source made its calls: active means growth percent below 10; inactive means the rest.

Tests used:
Test in all cases: NCI-60 one-dose screen, 48 h (100 = growth as untreated, 0 = no growth, -100 = all killed)
SR leukemia = conditions: 10 µM unless noted
RPMI-8226 leukemia = conditions: 10 µM unless noted
OVCAR-8 ovarian = conditions: 10 µM unless noted
OVCAR-5 ovarian = conditions: 10 µM unless noted
OVCAR-4 ovarian = conditions: 10 µM unless noted
SK-OV-3 ovarian = conditions: 10 µM unless noted
IGROV1 ovarian = conditions: 10 µM unless noted
OVCAR-3 ovarian = conditions: 10 µM unless noted
HS 578T breast = conditions: 10 µM
NCI/ADR-RES ovarian = conditions: 10 µM unless noted
T-47D breast = conditions: 10 µM unless noted
MDA-MB-435 melanoma = conditions: 10 µM unless noted
SW-620 colon = conditions: 10 µM unless noted
MCF7 breast = conditions: 10 µM unless noted
HCT-116 colon = conditions: 10 µM unless noted
HCC-2998 colon = conditions: 10 µM
KM12 colon = conditions: 10 µM unless noted
BT-549 breast = conditions: 10 µM unless noted

SMILES	growth (SR leukemia)	growth (RPMI-8226 leukemia)	growth (OVCAR-8 ovarian)	growth (OVCAR-5 ovarian)	growth (OVCAR-4 ovarian)	growth (SK-OV-3 ovarian)	growth (IGROV1 ovarian)	growth (OVCAR-3 ovarian)	growth (HS 578T breast)	growth (NCI/ADR-RES ovarian)	growth (T-47D breast)	growth (MDA-MB-435 melanoma)	growth (SW-620 colon)	growth (MCF7 breast)	growth (HCT-116 colon)	growth (HCC-2998 colon)	growth (KM12 colon)	growth (BT-549 breast)
Cc1cc(N2CCOCC2)nc(N(CCNc2ccnc3cc(Cl)ccc23)Cc2cccs2)n1	-13% (active)	-11.9% (active)	8.53% (active)	83.2%	14.2%	61.5%	35.1%	-73.9% (active)	5.37% (active)	34.1%	-29.6% (active)	-1.4% (active)	19.5%	18.2%	-25.1% (active)	-12.7% (active)	26.4%	–
Nc1ccc(S(=O)(=O)O)c2cc(S(=O)(=O)O)cc(O)c12	105%	102%	105%	102%	109%	101%	107%	113%	103%	105%	120%	110%	107%	104%	93.7%	117%	102%	–
C=C1C(=O)O[C@H]2[C@H]1CC/C(CNC(=O)c1cc3cc(OC)ccc3[nH]1)=C\CC[C@@]1(C)O[C@@H]21	-0.374% (active)	-38.4% (active)	-16.4% (active)	-20.4% (active)	-3.23% (active)	59.3%	-19.8% (active)	-90.7% (active)	-1.38% (active)	54.3%	-46.3% (active)	-48.1% (active)	-72.3% (active)	-29.6% (active)	-81.3% (active)	-90.3% (active)	25.4%	–
O=S1(=O)OC(c2ccc(O)c(Cl)c2)(c2ccc(O)c(Cl)c2)c2ccccc21	112%	104%	87.5%	96.5%	99.8%	101%	91.2%	116%	97%	–	97.2%	113%	100%	104%	99.8%	103%	103%	–
COC(=O)CCCNc1c(-c2c(O)c(O)cc3c(O)c(-c4c(C)cc5c(-c6nc7ccccn7c6NCCCC(=O)OC)c(O)c(O)cc5c4O)c(C)cc23)nc2ccccn12	24.3%	22.5%	51.4%	119%	98.6%	50.5%	34.8%	64.6%	34.5%	–	26.1%	20.7%	60.1%	18.2%	7.23% (active)	71.6%	31.8%	16%
CC(=O)Nc1cccc(-n2c(=O)n(C3CC3)c(=O)c3c(Nc4ccc(I)cc4F)n(C)c(=O)c(C)c32)c1	46.4%	45.5%	39%	6.47% (active)	37%	11.3%	16.9%	85.5%	–	46.6%	51.3%	27.7%	19%	80.8%	10.6%	-26.9% (active)	23%	60.7%
N#Cc1c(-c2ccc(C(F)(F)F)cc2)cc(NCC2CCS(=O)(=O)CC2)n2c1nc1ccccc12	79.9%	80.9%	93.3%	103%	85.4%	83.3%	85.6%	97.9%	–	103%	64.3%	92.8%	93.3%	85.6%	74.9%	91.9%	98.4%	64.9%
O=C(NO)c1ccc(Cn2c(=O)n(-c3ccccc3F)c(=O)c3ccccc32)cc1	1.63% (active)	13.3%	-39.3% (active)	27.8%	18.2%	9.04% (active)	-21.7% (active)	-17.8% (active)	–	41.6%	8.62% (active)	-78.7% (active)	0.226% (active)	20.8%	-3.7% (active)	-32.9% (active)	-40.7% (active)	21.3%
CN1CC[C@H](c2c(O)cc(O)c3c(=O)cc(-c4ccccc4Cl)oc23)[C@H](O)C1	-0.341% (active)	6.39% (active)	7.4% (active)	8.36% (active)	1.82% (active)	10.2%	4.27% (active)	17.4%	–	2.07% (active)	0.506% (active)	-73.3% (active)	0.889% (active)	4.72% (active)	4.7% (active)	-21.1% (active)	3.91% (active)	-8.28% (active)
CCN(CC)Cc1cc(Nc2cc(C(F)(F)F)c(C#N)c3nc4ccccc4n23)ccc1O	12.8%	0.326% (active)	9.84% (active)	31%	14.2%	-10.8% (active)	28.9%	10.9%	22.8%	–	-1.95% (active)	16.9%	14.7%	8.72% (active)	–	20.2%	10.8%	8.37% (active)
O=C1NC(=O)[C@@H](c2cn3c4c(cccc24)CCC3)[C@@H]1c1c[nH]c2ccccc12	13.8%	22.8%	11.3%	48%	55.4%	-0.0481% (active)	27.7%	18.4%	–	9.44% (active)	24.3%	-13.2% (active)	27.5%	19.5%	2.94% (active)	18.4%	4.42% (active)	16.2%
Nc1c(Cl)cccc1[N+](=O)[O-]	104%	100%	102%	102%	111%	108%	112%	111%	87.8%	–	110%	105%	94.6%	99.1%	112%	105%	107%	114%
COc1ccc(F)c(F)c1C(=O)c1cnc(NC2CCN(S(C)(=O)=O)CC2)nc1N	2.64% (active)	0.261% (active)	7.37% (active)	12.6%	8.36% (active)	11.9%	10.2%	13.1%	–	1.6% (active)	-3.23% (active)	-33.3% (active)	0.808% (active)	2.53% (active)	4.77% (active)	-26.5% (active)	4.84% (active)	-11.8% (active)
COc1cc2ncnc(Nc3ccc(O)cc3)c2cc1OC	27.1%	97.2%	70.7%	59.2%	88.1%	5.29% (active)	38.2%	87.4%	–	91.3%	53.9%	91.6%	112%	90.4%	75.3%	100%	89.7%	80%
CC(=O)C1=C(C)NC(SCc2nnc(-c3ccc(C)cc3)o2)=NC1c1ccc(F)cc1 (configuration not stated)	80.9%	83.7%	97%	89.6%	108%	108%	89%	105%	–	98.2%	74.4%	107%	110%	95.4%	93.6%	104%	100%	86.1%
COc1ccc(/C(C)=C(\c2ccc(Cl)cc2)c2ccc(OCCN3CCCCCC3)cc2)cc1	1.94% (active)	51.2%	69.1%	74.3%	56.4%	55.7%	67.1%	58.2%	–	82.8%	39.6%	65.9%	45%	36.5%	38.3%	82.1%	31.2%	63.5%
COc1cc(NC2CCC(=O)N2c2ccc(Cl)cc2Cl)cc(OC)c1OC (configuration not stated)	95.6%	102%	103%	99.5%	101%	102%	105%	101%	102%	–	98.3%	94.9%	96.8%	96.6%	97.1%	95.7%	97.7%	109%
